The record followed here is PubChem BioAssay (EPA / NIEHS).

The AC50 is the concentration at which the activity in the assay is half-maximal.

Assay [1] is described as follows: ATG_PBREM_CIS: Attagene CIS-FACTORIAL HepG2 Assay for human Phenobarbital-responsive Enhancer Module (PBREM) (AID 2282955). To be noted: HepG2 PBREM cis-reporter, Attagene multiplexed transcription; actives raise or lower the signal. Put shortly: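 Readout: reporter mRNA, fluorescent RT-PCR fragments separated by capillary electrophoresis. System: HepG2 transiently transfected with cis-regulated reporter units. Exposure: 24 h. Analysis: bidirectional, DMSO baseline.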

The nature of assay [2]: ATG_PXRE_CIS: Attagene CIS-FACTORIAL HepG2 Assay for human Pregnane X Receptor Element (PXRE) (AID 2282957). The following applies: HepG2 Attagene CIS-FACTORIAL PXRE reporter, mRNA; actives raise or lower the signal. Put shortly: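 Transfect HepG2 with MRTUs (cis promoter elements); dose chemical, incubate 24 h; isolate RNA, RT with oligo(dT), PCR, 6-FAM label, HpaI cut, CE. Gain/loss fit vs DMSO.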

Assay [3] in a line: ATG_PPRE_CIS: Attagene CIS-FACTORIAL HepG2 Assay for human Peroxisome Proliferator-activated Response Element (PPRE) (AID 2282958). The following applies: HepG2 PPRE cis-element reporter, Attagene transcription factor profiling; actives raise or lower the signal. Put shortly:
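After human HepG2 hepatoma cells were transiently transfected with cis-promoter reporter constructs, they were exposed to test chemicals for 24 hours. Reporter RNA was then reverse-transcribed, PCR-amplified, FAM-labeled, HpaI-digested and quantified by capillary electrophoresis.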

Assay [4] is described as follows: ATG_RORE_CIS: Attagene CIS-FACTORIAL HepG2 Assay for human RAR-related Orphan Receptor Element (RORE) (AID 2282959). To be noted: HepG2 Attagene cis-factorial RORE reporter, mRNA; actives raise or lower the signal. Put shortly: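 Measured here: transcript induction of a cis-regulated reporter in HepG2 cells transiently transfected via FuGene 6. After 24 h, RNA was processed by RT-PCR and fluorescent capillary electrophoresis; DMSO defined baseline activity.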

The nature of assay [5]: ATG_Sox_CIS: Attagene CIS-FACTORIAL HepG2 Assay for human SRY-box transcription factor (SOX) (AID 2282960). To be noted: HepG2 Attagene cis-factorial SOX reporter, mRNA; actives raise or lower the signal. The gist of the method:
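Using transiently transfected HepG2 cells, reporter transcription driven by cis elements was assessed 24 h after dosing. Signal was fluorescence of capillary-separated RT-PCR products, with DMSO defining baseline activity.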

For assay [6], the target named is Transcription factor Sp1 (Homo sapiens) (UniProt P08047). The experiment in a line: ATG_Sp1_CIS: Attagene CIS-FACTORIAL HepG2 Assay for human Specificity Protein 1 (Sp1) (AID 2282961). The following applies: HepG2 Sp1 cis-reporter transcription, actives raise or lower the signal. Put shortly: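 After transient transfection of HepG2 cells with cis-promoter reporter units and 24 h chemical treatment, reporter transcripts were quantified by RT-PCR and capillary electrophoresis fluorescence. Gain- and loss-of-signal fitted against DMSO.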
Transcription factor Sp1 (Homo sapiens), sequence (P08047 whole entry, looked up): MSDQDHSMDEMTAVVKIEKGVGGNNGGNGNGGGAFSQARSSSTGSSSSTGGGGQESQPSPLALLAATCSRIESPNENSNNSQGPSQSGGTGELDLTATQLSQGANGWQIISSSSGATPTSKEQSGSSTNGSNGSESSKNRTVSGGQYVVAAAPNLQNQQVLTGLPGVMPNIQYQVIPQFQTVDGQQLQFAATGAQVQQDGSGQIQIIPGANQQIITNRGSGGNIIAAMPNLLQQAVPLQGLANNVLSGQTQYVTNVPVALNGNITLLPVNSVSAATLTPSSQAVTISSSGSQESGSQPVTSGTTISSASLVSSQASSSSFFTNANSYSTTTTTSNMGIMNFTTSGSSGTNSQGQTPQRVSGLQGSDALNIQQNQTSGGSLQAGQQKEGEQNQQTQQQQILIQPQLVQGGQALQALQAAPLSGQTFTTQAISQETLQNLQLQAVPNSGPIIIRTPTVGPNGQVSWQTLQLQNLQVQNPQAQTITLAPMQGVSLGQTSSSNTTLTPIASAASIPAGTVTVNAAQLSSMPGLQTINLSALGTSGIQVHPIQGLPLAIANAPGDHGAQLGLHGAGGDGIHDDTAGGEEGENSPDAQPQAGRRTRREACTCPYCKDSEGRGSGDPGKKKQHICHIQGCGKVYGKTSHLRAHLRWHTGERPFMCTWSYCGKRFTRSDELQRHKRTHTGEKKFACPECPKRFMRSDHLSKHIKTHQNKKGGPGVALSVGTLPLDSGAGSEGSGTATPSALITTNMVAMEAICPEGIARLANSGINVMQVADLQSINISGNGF

Assay [7] in a line: ATG_SREBP_CIS: Attagene CIS-FACTORIAL HepG2 Assay for human Sterol Regulatory Element Binding (SREBP) (AID 2282962). To be noted: HepG2 Attagene cis-factorial SREBP reporter, mRNA; actives raise or lower the signal. The gist of the method:
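mRNA induction of transfected cis-promoter reporters in HepG2 cells, 24 h post-dose. Detection: RT-PCR with 6-FAM-labelled products, HpaI digest, capillary electrophoresis. DMSO served as negative control and baseline.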

Assay [8] concerns the target Signal transducer and activator of transcription 3 (Homo sapiens) (UniProt P40763). The assay is described as follows: ATG_STAT3_CIS: Attagene CIS-FACTORIAL HepG2 Assay for human Signal Transducer and Activator of Transcription 3 (STAT3) (AID 2282963). The following applies: HepG2, Attagene cis-factorial STAT3 reporter transcription; actives raise or lower the signal. Put shortly:
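Endogenous STAT3-responsive cis-element activity was read in transiently transfected HepG2 cells after 24 h treatment. Reporter transcripts were quantified via RT-PCR and capillary electrophoresis, with DMSO as negative control and bidirectional curve fitting.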

Assay [9] is described as follows: ATG_TA_CIS: Attagene CIS-FACTORIAL HepG2 Assay for human TA Basal Promoter (AID 2282964). The following applies: HepG2 Attagene CIS-factorial TA basal promoter reporter; actives raise or lower the signal. The gist of the method: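 Steps: transfect HepG2 with MRTUs; dose 24 h; isolate RNA, DNase-treat, reverse-transcribe; PCR and FAM-label reporter cDNA; digest with HpaI 2h at 37 C; run capillary electrophoresis. Activity fitted both directions against DMSO.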

A short description of assay [10]: ATG_TCF_b_cat_CIS: Attagene CIS-FACTORIAL HepG2 Assay for human T-Cell-Factor with beta-catenin (TCF/b-cat) (AID 2282965). The following applies: HepG2 TCF/beta-catenin cis-reporter transcription, actives raise or lower the signal. Put shortly:
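Endogenous TCF/LEF activity read as reporter transcript level via RT-PCR and capillary electrophoresis fluorescence in transfected HepG2, 24 h exposure; gain or loss of signal fitted against DMSO controls.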

Assay [11] in a line: ATG_TAL_CIS: Attagene CIS-FACTORIAL HepG2 Assay for human TAL Basal Promoter (AID 2282966).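 Also: background control endpoint measuring basal TAL promoter reporter mRNA not a specific factor.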 To be noted: HepG2 Attagene cis-factorial TAL promoter reporter; actives raise or lower the signal. The gist of the method:
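Fluorescence of labelled reporter cDNA fragments, resolved by capillary electrophoresis, gave the readout. Human HepG2 liver cells carried transiently transfected cis-element reporter units and were treated for 24 hours; activity was fitted bidirectionally against DMSO.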

Assay [12] can be described thus: ATG_TGFb_CIS: Attagene CIS-FACTORIAL HepG2 Assay for human Transforming Growth Factor (TGF) (AID 2282967). The following applies: HepG2 Attagene CIS TGFb reporter, mRNA transcription; actives raise or lower the signal. Put shortly:
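Cells were dosed for 24 hours, after which total RNA was reverse-transcribed and reporter sequences amplified, labeled and sized by capillary electrophoresis. Activity was fitted in both directions against DMSO.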

Assay [13] can be described thus: ATG_VDRE_CIS: Attagene CIS-FACTORIAL HepG2 Assay for human Vitamin D Receptor Element (VDRE) (AID 2282968). The following applies: HepG2 VDRE cis-reporter transcription, actives raise or lower the signal. The gist of the method: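 Reporter mRNA induction, quantified by capillary electrophoresis of fluorescently labelled RT-PCR products, was read 24 h after dosing HepG2 cells carrying transiently transfected cis-regulated reporter units; gain or loss relative to DMSO.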

Assay [14] has as its target Steroid hormone receptor ERR1 (Homo sapiens) (UniProt P11474). The assay is described as follows: ATG_ERRa_TRANS: Attagene TRANS-FACTORIAL HepG2 Assay for human Estrogen-Related Receptor alpha (ERRa) (AID 2282971; active = hit-call score of the fitted dose curve at least 0.9, where 1 is the maximum). To be noted: HepG2 Attagene TRANS reporter, ERRa transactivation. Put shortly:
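Reporter transcript induction was quantified by RT-PCR and capillary electrophoresis of FAM-labelled, HpaI-cut products after 24 h treatment of HepG2 cells carrying transiently transfected GAL4-UAS reporter units and an exogenous ERRa-Gal4 fusion; activity scored as increase over DMSO.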

Assay [15] concerns the target X-box-binding protein 1 (Homo sapiens) (UniProt P17861). The assay is described as follows: ATG_Xbp1_CIS: Attagene CIS-FACTORIAL HepG2 Assay for human X-box Binding Protein 1 (XBP1) (AID 2282972). The following applies: HepG2 XBP1 cis-element reporter, Attagene multiplex; actives raise or lower the signal. Put shortly: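 Fluorescence-labelled cDNA fragments from reporter transcripts, separated by capillary electrophoresis, give the signal. Source: HepG2 cells transfected with promoter-driven reporter units, harvested 24 h post-dose. DMSO served as reference for bidirectional curve fitting.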

The nature of assay [16]: ATG_GAL4_TRANS: Attagene TRANS-FACTORIAL HepG2 Assay for GAL4 (Internal Marker) (AID 2282976; active = hit-call score of the fitted dose curve at least 0.9, where 1 is the maximum). To be noted: HepG2 Attagene TRANS GAL4 internal marker reporter. The gist of the method:
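First, HepG2 cells were transfected with reporter units under GAL4-UAS control. Next, they were treated with chemical for 24 h. Finally, RNA was reverse-transcribed, PCR-amplified, FAM-labelled and resolved by capillary electrophoresis, with induction scored against DMSO.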

Assay [17] has as its target Paired box protein Pax-6 (Homo sapiens) (UniProt P26367). The experiment in a line: ATG_Pax6_CIS: Attagene CIS-FACTORIAL HepG2 Assay for human Paired Box 6 (PAX6) (AID 2282956). The following applies: HepG2 CIS-FACTORIAL PAX6 reporter transcription, RNA readout; actives raise or lower the signal. Put shortly:
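Multiplexed cis-reporter HepG2 system; 24 h treatment; reporter mRNA read by RT-PCR/CE fluorescence; bidirectional fit vs DMSO.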

The target of assay [18] is Estrogen receptor (Homo sapiens) (UniProt P03372). The experiment in a line: ATG_ERa_TRANS: Attagene TRANS-FACTORIAL HepG2 Assay for human Estrogen Receptor alpha (ERa) (AID 2282970; active = hit-call score of the fitted dose curve at least 0.9, where 1 is the maximum). The following applies: HepG2 Attagene TRANS ERa GAL4 reporter, mRNA. The gist of the method: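 Human liver HepG2, transient transfection of multiple GAL4-UAS reporter units; TRANS format (exogenous NR-Gal4 chimera). 24 h dosing. Readout: reporter mRNA, RT-PCR, 6-FAM primer extension, HpaI digest, capillary electrophoresis. Positive direction vs DMSO.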
Estrogen receptor (Homo sapiens), sequence (P03372 whole entry, looked up, the tested form may be a part): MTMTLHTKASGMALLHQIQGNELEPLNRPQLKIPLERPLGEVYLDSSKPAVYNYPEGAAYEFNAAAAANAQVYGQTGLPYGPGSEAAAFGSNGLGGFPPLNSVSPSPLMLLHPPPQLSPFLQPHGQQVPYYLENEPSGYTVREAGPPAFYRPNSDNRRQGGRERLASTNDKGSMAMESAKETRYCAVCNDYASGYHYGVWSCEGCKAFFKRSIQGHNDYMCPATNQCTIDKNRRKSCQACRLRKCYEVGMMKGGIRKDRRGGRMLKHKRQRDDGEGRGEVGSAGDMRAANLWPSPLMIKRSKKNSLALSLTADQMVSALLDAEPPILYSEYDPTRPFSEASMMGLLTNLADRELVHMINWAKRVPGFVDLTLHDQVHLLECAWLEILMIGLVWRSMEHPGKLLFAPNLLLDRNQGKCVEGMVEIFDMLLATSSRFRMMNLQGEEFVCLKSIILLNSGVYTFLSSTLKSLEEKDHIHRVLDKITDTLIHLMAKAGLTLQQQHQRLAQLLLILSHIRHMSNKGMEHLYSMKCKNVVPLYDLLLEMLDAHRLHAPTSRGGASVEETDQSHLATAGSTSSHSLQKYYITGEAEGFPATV

The nature of assay [19]: ATG_M_19_TRANS: Attagene TRANS-FACTORIAL HepG2 Assay for M19 Transcription Factor (Internal Marker) (AID 2282974; active = hit-call score of the fitted dose curve at least 0.9, where 1 is the maximum). The following applies: HepG2 Attagene TRANS-FACTORIAL M19 internal marker reporter. The gist of the method:
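Gain-of-signal in reporter mRNA, relative to DMSO, was scored from capillary electrophoresis fluorescence. HepG2 cells carried transiently transfected multiple reporter transcription units and were incubated with test chemicals for 24 h.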

Assay [20] addresses Nuclear receptor subfamily 1 group I member 3 (Homo sapiens) (UniProt Q14994). The experiment in a line: ATG_CAR_TRANS: Attagene TRANS-FACTORIAL HepG2 Assay for human Constitutive Androstane Receptor (CAR) (AID 2282969; active = hit-call score of the fitted dose curve at least 0.9, where 1 is the maximum;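 also: activators raise reporter mRNA above DMSO so AC50 marks induction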). The following applies: HepG2 Attagene TRANS-FACTORIAL CAR reporter. The gist of the method: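 Readout is reporter mRNA induction, quantified by fluorescent primer extension and capillary electrophoresis after RT-PCR. Cells were HepG2 transiently carrying chimeric NR-Gal4 constructs with GAL4-UAS reporters, treated for 24 h; activity scored upward from DMSO.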

Results filed as inconclusive are left out. Activity calls are given as the source filed them. The calls were made as follows, unless noted: active = hit-call score of the fitted dose curve at least 0.9, where 1 is the maximum; inactive = score below 0.9.

Signal transducer and activator of transcription 3 (Homo sapiens), sequence (P40763 whole entry, looked up): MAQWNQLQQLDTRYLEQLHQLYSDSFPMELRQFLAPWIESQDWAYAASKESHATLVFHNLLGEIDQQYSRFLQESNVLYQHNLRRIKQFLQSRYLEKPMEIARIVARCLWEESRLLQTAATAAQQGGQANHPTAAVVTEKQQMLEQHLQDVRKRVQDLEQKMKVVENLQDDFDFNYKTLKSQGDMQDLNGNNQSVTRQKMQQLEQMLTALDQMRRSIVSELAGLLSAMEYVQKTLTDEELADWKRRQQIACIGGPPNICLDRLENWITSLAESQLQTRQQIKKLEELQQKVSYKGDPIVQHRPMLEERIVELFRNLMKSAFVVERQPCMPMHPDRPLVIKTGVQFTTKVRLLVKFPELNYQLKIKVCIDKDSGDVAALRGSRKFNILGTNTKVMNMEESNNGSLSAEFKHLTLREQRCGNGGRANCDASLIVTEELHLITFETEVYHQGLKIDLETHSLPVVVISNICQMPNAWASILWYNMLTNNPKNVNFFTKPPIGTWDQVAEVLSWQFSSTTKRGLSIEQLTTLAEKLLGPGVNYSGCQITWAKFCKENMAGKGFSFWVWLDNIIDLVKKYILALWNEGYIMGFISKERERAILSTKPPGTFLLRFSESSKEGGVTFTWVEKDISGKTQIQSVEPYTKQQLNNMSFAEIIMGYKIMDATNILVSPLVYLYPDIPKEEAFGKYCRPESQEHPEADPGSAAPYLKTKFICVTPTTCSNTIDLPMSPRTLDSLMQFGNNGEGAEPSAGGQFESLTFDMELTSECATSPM
X-box-binding protein 1 (Homo sapiens), sequence (P17861 whole entry, looked up, the tested form may be a part): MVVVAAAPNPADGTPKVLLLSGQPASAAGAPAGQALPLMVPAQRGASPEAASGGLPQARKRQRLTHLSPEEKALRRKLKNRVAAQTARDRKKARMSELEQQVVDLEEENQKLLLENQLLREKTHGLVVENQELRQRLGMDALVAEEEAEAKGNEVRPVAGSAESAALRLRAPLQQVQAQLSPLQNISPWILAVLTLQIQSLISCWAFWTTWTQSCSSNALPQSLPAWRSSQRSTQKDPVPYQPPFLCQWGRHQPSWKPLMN
Paired box protein Pax-6 (Homo sapiens), sequence (P26367 whole entry, looked up): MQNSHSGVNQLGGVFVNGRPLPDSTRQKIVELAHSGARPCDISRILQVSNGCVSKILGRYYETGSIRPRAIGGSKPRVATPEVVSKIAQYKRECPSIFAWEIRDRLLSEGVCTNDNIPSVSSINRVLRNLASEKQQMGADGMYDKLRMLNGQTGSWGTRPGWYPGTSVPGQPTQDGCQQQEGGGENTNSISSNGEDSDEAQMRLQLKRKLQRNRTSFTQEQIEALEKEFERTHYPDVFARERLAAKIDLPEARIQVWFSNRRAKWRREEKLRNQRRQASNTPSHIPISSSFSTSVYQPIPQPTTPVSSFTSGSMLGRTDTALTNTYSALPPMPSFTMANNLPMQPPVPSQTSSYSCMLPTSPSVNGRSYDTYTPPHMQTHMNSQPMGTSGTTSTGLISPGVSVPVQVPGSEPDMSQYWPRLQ
Steroid hormone receptor ERR1 (Homo sapiens), sequence (P11474 whole entry, looked up, the tested form may be a part): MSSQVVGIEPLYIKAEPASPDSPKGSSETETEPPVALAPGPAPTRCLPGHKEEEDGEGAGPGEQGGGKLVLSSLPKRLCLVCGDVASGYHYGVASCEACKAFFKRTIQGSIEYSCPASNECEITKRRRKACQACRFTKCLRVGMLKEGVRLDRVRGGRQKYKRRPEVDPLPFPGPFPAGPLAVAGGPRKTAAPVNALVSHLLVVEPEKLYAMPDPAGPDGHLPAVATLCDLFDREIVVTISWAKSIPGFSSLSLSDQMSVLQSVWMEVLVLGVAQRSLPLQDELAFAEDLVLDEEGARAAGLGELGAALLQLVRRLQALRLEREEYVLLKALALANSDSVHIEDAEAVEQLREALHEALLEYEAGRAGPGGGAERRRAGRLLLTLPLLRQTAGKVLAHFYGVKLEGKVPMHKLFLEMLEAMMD
Nuclear receptor subfamily 1 group I member 3 (Homo sapiens), sequence (Q14994 whole entry, looked up, the tested form may be a part): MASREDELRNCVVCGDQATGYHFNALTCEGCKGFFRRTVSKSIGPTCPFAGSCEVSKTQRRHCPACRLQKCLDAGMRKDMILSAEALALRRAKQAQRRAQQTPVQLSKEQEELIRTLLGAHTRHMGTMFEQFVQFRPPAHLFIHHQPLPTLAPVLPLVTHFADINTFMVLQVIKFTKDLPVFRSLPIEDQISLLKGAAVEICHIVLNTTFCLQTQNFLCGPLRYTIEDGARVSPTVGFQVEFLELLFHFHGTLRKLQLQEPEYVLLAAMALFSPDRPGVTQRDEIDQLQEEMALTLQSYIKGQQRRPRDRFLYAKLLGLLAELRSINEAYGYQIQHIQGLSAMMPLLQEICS

As for `CCCCCCCC/C=C\CCCCCCCC(=O)OCC(O)CO` (stereo unspecified), the outcome in [1], in [2], in assay [3], in assay [4], in assay [5] and in assay [6] was inactive. Also, the outcome in assay [7], in assay [8], in [9], in [10], in [11] and in assay [12] was inactive. Moreover, the outcome in [13], in assay [14], in assay [15] and in assay [16] was inactive.
Turning to `CCc1cccc(C)c1N(C(=O)C(=O)O)C(C)COC` (stereo unspecified), the outcome in assay [1], in [17], in assay [2], in [3], in assay [5] and in assay [6] was inactive. Also, the outcome in assay [7], in assay [8], in assay [10], in assay [11], in assay [12] and in [13] was inactive. Further, the compound was classed as inactive in [18], in assay [15], in assay [19] and in assay [16].
In the case of `CCC/C=C/CO`, the result in assay [17], in assay [2], in assay [3], in [4], in [5] and in [6] was inactive. In addition, the compound was called inactive in assay [7], in [8], in assay [9], in assay [10], in [11] and in [12]. In addition, the call in assay [13], in assay [20], in assay [15], in assay [19] and in assay [16] was inactive.
As to `NC(=O)C(F)(F)C(F)(F)C(F)(F)C(F)(F)C(F)(F)C(F)(F)C(F)(F)F`, the result in [1], in assay [2], in assay [3], in assay [4], in assay [5] and in assay [6] was inactive. Further, the compound was called inactive in assay [7], in [8], in assay [9], in [10], in assay [11] and in assay [12]. Moreover, the compound was called inactive in assay [13], in [14], in [15] and in [19]. In addition, the AC50 in assay [18] is 9.95 µM (active).
